Results published in ChEMBL document CHEMBL3988442, “University of Dundee, Small-Polar-MMV Screening Library” (2021).
Out of some 48,000 compounds screened, about 13,000 (27%) showed an effect of 50% or more. Some of the results follow.

Test system: Wolbachia pipientis
Assay: Anti-Wolbachia Cell-Based Screen
Assay type: functional
Design: scale not given: in the data most compounds retested in dose-response had high values
Conditions: 5 µM

| SMILES | Percent Effect [%] |
| --- | --- |
| COCCN1CCC(c2nc3ccc(N4CCCC4)cn3n2)CC1.O=C(O)C(F)(F)F | -8.298 |
| CCN1Cc2ccccc2N(C(=O)C2CCC2)CCC1=O | 94.47 |
| Cc1ccc(NC(=O)Cn2ccc3c(=O)n(C)ccc32)cc1F | 136.8 |
| c1ccc(Cc2nnc(CN3CCCC3Cn3cccn3)o2)cc1 (configuration not stated) | 131.9 |
| CN(C)S(=O)(=O)N1C[C@@H]2CC[C@H](C1)N(Cc1cccc(C#N)c1)C2 | -14.1 |
| CN1CCN(C2CCN(c3cnc4ccccc4n3)CC2)C1=O | 19.91 |
| N#Cc1ncn(CCS(=O)(=O)c2ccc(Cl)cc2)n1 | -0.6249 |
| CN(C)C(=O)N[C@@H]1CN(Cc2ccc3c(c2)OCO3)[C@@H]2CCCO[C@@H]21.O=C(O)C(F)(F)F | -22.69 |
| Cc1nc(CN2CC(=O)N(C)c3ccccc3C2=O)no1 | 7.895 |
| CCC(CC)CS(=O)(=O)NC(=O)C1CCC1 | -17.91 |
| Cc1cnn(CC2CN(Cc3nc4cccnc4[nH]3)CCO2)c1 (configuration not stated) | 117.2 |
| O=C(O)C(F)(F)F.O=C1[C@H]2CN(S(=O)(=O)c3ccccc3)C[C@H]2CN1Cc1cccnc1 | 108.5 |
| CS(=O)(=O)c1ccc(NCc2ccccc2)cn1 | -7.161 |
| O=C(O)C(F)(F)F.O=C(c1ccco1)N1CCc2ncnc(Oc3cccnc3)c2CC1 | 1.407 |
| N#Cc1cccc(CNC(=O)C2=NN(c3ccccc3)C(=O)CN2)c1 | -6.333 |
| O=C(O)C1CCN(C[C@H]2CC[C@@H](Cc3ccc4c(c3)OCO4)O2)CC1 | 4.381 |
| Cn1cc(CN2CCO[C@H]3CN(Cc4ccsc4)C[C@H]32)cn1 | -4.934 |
| CC(C)CNC(=O)CSc1nnc(OC(C)C)s1 | 1.156 |
| CCC(=O)NC(CC(C)C)c1cccs1 (configuration not stated) | 11.67 |
| CN(C)C[C@H]1OC[C@@H]2CCN(S(=O)(=O)c3cccs3)C[C@@H]21.O=C(O)C(F)(F)F | -5.421 |
| Cn1cc(CNC2CCc3c(ccc(=O)n3Cc3ccncc3)C2)cn1.O=C(O)C(F)(F)F.O=C(O)C(F)(F)F (configuration not stated) | 101.4 |
| CCCNCc1cc2c(C)cc(C)cc2n2c(=O)n(C)nc12 | -10.06 |
| Cc1cc(C)c(CNC(=O)NCCCNc2ccccn2)c(=O)[nH]1 | 5.95 |

| SMILES | Percent Effect [%] |
| --- | --- |
| CC(C)c1ccc(-n2cc(O)c(C(=O)O)n2)cc1 | 3.312 |
| Cc1ncc(C(=O)NCCNC(=O)c2ccccc2)s1 | 117.1 |
| CN1CCCN(Cn2nc(-c3ccccc3F)ccc2=O)CC1 | 154.5 |
| CC(=O)N1CC[C@]2(O)CCN(Cc3nc(C)c[nH]3)C[C@@H]2C1 | -2.174 |
| O=S(=O)(NCCc1c[nH]c2cc(F)ccc12)C1CCOC1 (configuration not stated) | 22.23 |
| O=C(C1=CCCCC1)N1CCO[C@H]2[C@H](Oc3ccccn3)CC[C@@H]21.O=C(O)C(F)(F)F | -5.477 |
| CNS(=O)(=O)c1cccc(CNc2nccc(C(F)(F)F)n2)c1 | -7.88 |
| O=C1O[C@@H]2CN(C3CCOCC3)C[C@@H]2N1CCc1cccc(Cl)c1 | -15.11 |
| Cc1ccccc1CN(CCO)Cc1ncc[nH]1 | -0.936 |
| CCS(=O)(=O)c1ccc2c(c1)OCCCO2 | -4.006 |
| COc1ncccc1NC(=O)N(Cc1ccccn1)C1CC1 | 99.69 |
| COCc1nc(CN2CCOC(CNc3cccnn3)C2)cs1 (configuration not stated) | 82.18 |
| CCN1C(=O)C(c2ccccc2)CC12CCN(Cc1cccnc1)CC2.O=C(O)C(F)(F)F.O=C(O)C(F)(F)F (configuration not stated) | -2.584 |
| Cc1nc(NS(=O)(=O)c2cc(Br)ccc2C)no1 | -15.2 |
| CCC(C)NC(=O)Cn1ccc2sc(C)cc2c1=O (configuration not stated) | 106.2 |
| O=C([C@H]1CCS(=O)(=O)[C@@H]2CN(Cc3ccc(F)cc3)C[C@H]12)N1CCCC1 | -0.8548 |
| CC(=O)NCCCSC1CCN(c2ccccc2F)C1=O (configuration not stated) | -10.73 |
| COCC1CN(Cc2ccc(C)o2)Cc2nnn(C)c21.O=C(O)C(F)(F)F (configuration not stated) | 3.893 |
| CC(C)Oc1ccc(C(=O)Cn2cnnc2[S+](C)[O-])cc1 (configuration not stated) | 6.636 |
| CCn1c(C(=O)N2CCN(C(=O)COC)CC2)cc2ccccc21 | -7.431 |
| N#Cc1nccnc1N1CCC(Cc2ccccc2)C1 (configuration not stated) | -1.044 |
| CNc1ccc(CC2CCCN(C(=O)c3cnc(C)nc3)C2)nn1 (configuration not stated) | 2.499 |
| O=C(O)C1(Cc2cc(-c3ccccc3F)no2)CCOCC1 | 118.9 |

| SMILES | Percent Effect [%] |
| --- | --- |
| O=C1N[C@@H]2CCN(C(=O)c3ccccc3)[C@@H]2C(=O)N1Cc1ccccc1 | -7.073 |
| CCn1nc2c(cc1=O)CN(CC(=O)Nc1nnc(C)s1)CC2 | 120.7 |
| CC(C)[C@H]1COC(=O)N1Cc1noc(-c2ccccc2)n1 | -3.7 |
| O=C(c1cc(COc2ccc3c(c2)OCO3)[nH]n1)N1CCOCC1 | 16.23 |
| Cc1cc(CN[C@@H](C)C(N)=O)c(C)s1 | 8.124 |
| O=C(NCc1nn(-c2ccccc2)c2c1CCC2)N1CCSCC1 | 9.143 |
| OC1CCN(c2ccccc2NCc2nc(-c3cccs3)no2)CC1 | 8.395 |
| Cc1cc(C(=O)N2CCN(c3nc4c(C)cccc4s3)CC2)no1 | 128.5 |
| Cc1ccc(C(=O)N2C[C@@H](NS(C)(=O)=O)[C@H](C(C)C)C2)cc1O | 5.531 |
| O=C(O)CCc1cc2n(n1)CCCN(C(=O)c1cc3ccccc3s1)C2 | 6.416 |
| CO[C@@H]1CN(S(=O)(=O)c2cn(C)cn2)[C@@H]2CCCO[C@@H]21.O=C(O)C(F)(F)F | 7.147 |
| CSc1ccc(-c2nc(CN3CCC(CN)C3)c(C)o2)cc1 (configuration not stated) | -1.027 |
| Cc1cnc(N2CCc3cc(C(=O)O)c(N(C)C)nc3CC2)nc1.O=C(O)C(F)(F)F | 100.3 |
| N#Cc1cccc(S(=O)(=O)N2CCCCC2CCN2CCCC2=O)c1 (configuration not stated) | 2.931 |
| CC(NC(=O)CCc1nc(C(C)(C)C)no1)c1nnc2n1CCC2 (configuration not stated) | 1.388 |
| CCC(C)(CC(=O)O)NC(=O)Cc1ccccc1F (configuration not stated) | -2.363 |
| COCC(=O)N1CCc2ccc(=O)n(Cc3csc(C)n3)c2CC1.O=C(O)C(F)(F)F | -6.118 |
| CCn1cc(NC(=O)Nc2ccc3c(c2)OCCO3)cn1 | 131.1 |
| COCc1nc(CNC2CSCCSC2)no1 | 8.788 |
| Cc1nnc(C(C)N2CCCN(Cc3noc(C4CC4)n3)CC2)o1 (configuration not stated) | 5.084 |
| OC[C@H]1CCCN1c1nccc(-c2c[nH]nc2C2CCCCC2)n1 | 103.3 |
| CC(=O)N1CCOCC2(C1)CN(S(C)(=O)=O)CCO2 (configuration not stated) | -9.255 |
| CCOCCNC(=O)[C@@H]1CCCN1c1nccc(Nc2ccccc2)n1 | 123.1 |

| SMILES | Percent Effect [%] |
| --- | --- |
| COc1ccc(C)cc1NC(=O)Nc1cnc(N2CCN(C)CC2)nc1 | -7.75 |
| COCC(=O)N[C@H](C)c1onc(-c2ccc(Cl)cc2)c1C(=O)O | -3.63 |
| CC(C)NC(=O)C1CN(C(=O)N(C)C)CC12CCOCC2 (configuration not stated) | 94.32 |
| COc1ccc(CN2C[C@@H]3CCCO[C@@H]3[C@H](NC(=O)CC3CC3)C2)cc1 | -5.236 |
| CCN(CC)c1nc(O)cc(C(C)n2ncc3ccccc3c2=O)n1 (configuration not stated) | 150.9 |
| CNC(=O)C1Cc2ccccc2CN1CCCc1ccccc1 (configuration not stated) | -8.054 |
| COCCCN1CCc2cncnc2C1 | -3.846 |
| Cc1csc(Nc2cc(C3CN(C(C)C)C3)nc(C)n2)n1 | 95.99 |
| CC(=O)N1C[C@@H](F)[C@@H](OCc2nc3cc(C)c(C)cc3[nH]2)C1 | -18.48 |
| Cc1cccc(N(CC(=O)N2CCCCC2)Cc2ccno2)c1 | 2.857 |
| Cc1c[nH]c(C2CN(Cc3ccccc3C(=O)O)CCO2)n1 (configuration not stated) | 102.8 |
| O=C(NCC1CCCO1)c1csc(Cc2ccccc2)n1 (configuration not stated) | -0.1841 |
| CCc1nnc(CN2CCC(C3CCCCCN3C(C)=O)CC2)o1.Cl (configuration not stated) | 2.52 |
| CCNc1ncc(C(=O)N[C@@H](C)[C@H](O)c2ccccc2)cn1 | -5.841 |
| CCNC(=O)c1nnc2ccc(N3CCOCC3)cc2n1 | 17.66 |
| CCNC(=O)Nc1ccc2c(ccn2CC(=O)N(CC)CC)c1 | -5.513 |
| CCc1nc(Cn2nc(C3CCNCC3)n(-c3ccccc3)c2=O)cs1 | 10.87 |
| O=C(Nc1cccnc1)Nc1ccn(CC(F)F)n1 | -6.683 |
| CC(c1ccco1)N(C(=O)COc1ccc(C#N)cc1)C1CC1 (configuration not stated) | 1.408 |
| CN1Cc2ccccc2CC2(CCN(CCO)CC2)C1=O.O=C(O)C(F)(F)F | 115.9 |
| Cc1nn2c(N3CCC(C(N)=O)CC3)cc(-c3ccccc3)nc2c1C | 0.08495 |
| CC(C)OCc1ncn2c1CN(CCO)CCC2.O=C(O)C(F)(F)F | -4.222 |
| COc1ccc(NC(=O)N(C)Cc2ccc(Br)o2)cn1 | 12.08 |

| SMILES | Percent Effect [%] |
| --- | --- |
| Cc1noc2nc(C3CCN(Cc4ccncc4)CC3)cc(C(F)F)c12 | -5.85 |
| c1cnnc(N[C@@H]2CC[C@@H]3CN(Cc4ccc5cc[nH]c5c4)C[C@@H]32)c1 | 79.05 |
| Cn1cc(C[C@H]2[C@H](N3CCOCC3)CCN2C(=O)c2ccc[nH]2)cn1 | -3.493 |
| O=C(NC1CC1)N1Cc2[nH]nc(COCC3CC3)c2C1 | -7.793 |
| Cn1c(CCNC(=O)Nc2cn[nH]c2)nc2ccc(F)cc21 | -27.77 |
| c1cc(-c2nnc([C@H]3CCN(C4CCOCC4)C3)o2)ccn1 | -3.579 |
| CC(=O)NCCNC(=O)c1cnc2c(c1)nc(-c1ccccc1Cl)n2C | -9.781 |
| CNC(=O)COc1ccc(CNc2c(Cl)cccc2C#N)cc1 | -7.522 |
| COCCN1CCN(S(=O)(=O)c2ccccc2)Cc2cccnc21.O=C(O)C(F)(F)F | 100.4 |
| Nc1nc(CCC(=O)N2C[C@@H](CN3CCCC3)C[C@H](CO)C2)n[nH]1 | -12.43 |
| O=C(O)c1cc(-n2cc3c(n2)CCC3)cc(S(=O)(=O)N2CCOCC2)c1 | -7.127 |
| CN(C)C(=O)[C@@H]1CCO[C@@H]2CCN(CCc3ccccc3)C[C@@H]21.O=C(O)C(F)(F)F | 0.9995 |
| CCN(C)c1ncnc2c1CCN(S(=O)(=O)c1ccccc1)CC2.O=C(O)C(F)(F)F | 77.11 |
| COCCNC(=O)[C@H]1CN(Cc2scnc2C)C[C@H]2OCC[C@@H]12.O=C(O)C(F)(F)F.O=C(O)C(F)(F)F | -9.051 |
| O=C(c1ccsc1)N1C[C@H](N2CCOCC2)[C@@H]2OCCC[C@@H]21 | 0.7214 |
| NCC(=O)N1CCCCC1c1ccc(F)cc1 (configuration not stated) | -11.61 |
| O=C(NCc1nnc2n1CCCC2)N1CCc2ccccc2C1 | 5.135 |
| O=C(O)C(F)(F)F.O=C(c1ccno1)N1CCc2ncnc(-c3ccncc3)c2CC1 | 111.4 |
| Cc1cc(C(F)(F)F)nc(CNC(=O)CCCN2CCCCC2)n1 | -0.7363 |
| CCS(=O)(=O)CCNc1nc(C2CCCC2)nc2c1cnn2C | 3.087 |
